Results taken from PubChem BioAssay.
Several values for one entry are separate records, joined by “and”; a condition that tells them apart may be missing. Identical values can stand only once. Activity calls are given as the source filed them.

Experiments:
[1] = binders of probe aFSTL3 on microarray, primary screen, stem cell growth factor project, biochemical, small-molecule microarray, fluorescence 635/667 (AID 1064); settings: higher = more signal;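 note: measures binding of the biotinylated anti-FSTL3 antibody to printed compounds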
[2] = binders from COS7 lysate, DM2A8 probe, primary screen, torsin A project, cell lysate, small-molecule microarray, fluorescence 635/667 (AID 1065); settings: higher = more signal, COS7 lysate expressing mutant human TOR1A
[3] = binders of probe aFGF2 on microarray, primary screen, stem cell growth factor project, biochemical, small-molecule microarray, fluorescence 635/667 (AID 1067); settings: higher = more signal;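 note: measures binding of biotinylated aFGF2 protein to printed compounds on slides; z-score merges feature fluorescence and signal-to-noise across triplicate slides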
[4] = binders of probe aFGF10 on microarray, primary screen, stem cell growth factor project, biochemical, small-molecule microarray, fluorescence 635/667 (AID 1071); settings: higher = more signal;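 note: score merges 667 nm spot intensity and signal to noise from triplicate slides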
[5] = molecular target: Neurogenic locus notch homolog protein 2 (Homo sapiens) (UniProt Q04721); assay: Notch2 binders on small-molecule microarrays, primary screen, biochemical, small-molecule microarray, 635 nm fluorescence, stem cell growth factors (AID 1073); settings: Notch2 binding, higher = more signal
[6] = molecular target: Pro-neuregulin-1, membrane-bound isoform (Homo sapiens) (UniProt Q02297); assay: NRG1 binders on small-molecule microarrays, primary screen, psychiatric disease protein project, biochemical, small-molecule microarray, fluorescence 635/667 (AID 1075); settings: NRG1 binding, 635 nm fluorescence, higher = more signal;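 note: score combines 667 nm spot fluorescence with signal to noise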
[7] = tested on: Neuregulin-1 EGF-like domain; assay: binders of neuregulin-1 EGF-like domain, primary screen, biochemical, small-molecule microarray, 635 nm fluorescence (AID 1081); settings: small-molecule microarray binding, higher = more signal;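 note: binding of the protein to compounds printed on small-molecule microarray slides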
[8] = FRG1 promoter luciferase signal modulators, primary screen, FRG1 inhibition for FSHD, cell-based, C2C12 myotubes, firefly/Renilla luciferase, luminescence (AID 1084); settings: higher = more signal, called active from +8 up or from −8 down
[9] = binders of probe aFST on microarray, primary screen, stem cell growth factor project, biochemical, small-molecule microarray, fluorescence 635/667 (AID 1086); settings: higher = more signal;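 note: score merges 667 nm fluorescence with signal-to-noise of each printed compound spot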
[10] = binders of probe aHhip on microarray, primary screen, stem cell growth factor project, biochemical, small-molecule microarray, fluorescence 635/667 (AID 1087); settings: higher = more signal;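 note: score merges spot fluorescence at 667nm with spot signal to noise ratio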
[11] = tested on: PRMT1 (protein arginine N-methyltransferase 1); assay: PRMT1 binders on small-molecule microarrays, primary screen, biochemical, small-molecule microarray, 635 nm fluorescence (AID 1088); settings: small-molecule microarray binding, higher = more signal;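 note: binding of Prmt1 protein to compounds spotted on small-molecule microarray slides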
[12] = yeast growth modulation, basal conditions, primary screen, YJM789 clinical isolate, OD600, 24 h (AID 1089);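 note: growth of clinical yeast isolate S. cerevisiae YJM 789 seeded 1000 cells per well; test concentration not given here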; settings: S. cerevisiae YJM789 growth, higher = more signal, called active from +8 up or from −8 down
[13] = fission yeast growth modulation, primary screen, strain 972, OD600, 24 h, no modulator (AID 1090);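 note: basal condition with compound alone and no growth modifier present; test concentration not given here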; settings: S. pombe 972 growth, higher = more signal, called active from +8 up or from −8 down
[14] = S. cerevisiae growth modulation with rapamycin, primary screen, strain BY4716, OD600, 96 h (AID 1091); settings: higher = more signal, called active from +8 up or from −8 down; note: test concentration not given here
[15] = molecular target: Torsin-1A-interacting protein 2 (Homo sapiens) (UniProt Q8NFQ8); assay: LULL1 binders on small-molecule microarray, primary screen, cell lysate, human LULL1 lysate, 635/667 nm fluorescence (AID 1092); settings: hLULL1 lysate binding, 635 nm fluorescence, higher = more signal;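 note: probe is lysate of COS7 cells overexpressing human LULL1; score merges per-feature 667 nm fluorescence with signal-to-noise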
[16] = E. coli growth modulation, two-sided OD650, primary screen, E. coli filamentation project, strain DRC41, 24 h (AID 1093); settings: OD650, 24 h, higher = more signal, called active from +8 up or from −8 down;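 note: MC1000 strain lacking acrAB efflux and sulA so SOS filamentation is blocked; test concentration not given here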
[17] = small-molecule microarray binders of probe aLefty2, primary screen, biochemical, biotinylated probe, 635/667 nm fluorescence (AID 1094); settings: higher = more signal;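 note: score merges spot fluorescence near 667 nm with spot signal-to-noise ratio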
[18] = tested on: Noggin (protein binding on small-molecule microarray); assay: Noggin binders on small-molecule microarray, primary screen, biochemical, 635/667 nm fluorescence (AID 1095); settings: 635 nm fluorescence, higher = more signal;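 note: score merges 667 nm feature fluorescence with signal to noise over triplicate slides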
[19] = molecular target: Neurogenic locus notch homolog protein 3 (Homo sapiens) (UniProt Q9UM47); assay: NOTCH3 binders on small-molecule microarray, primary screen, biochemical, 635/667 nm fluorescence (AID 1096); settings: NOTCH3 binding, 635 nm fluorescence, higher = more signal
[20] = small-molecule microarray binders of probe aEGFR, primary screen, biochemical, biotinylated probe, 635/667 nm fluorescence (AID 1097); settings: higher = more signal;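 note: probe is a biotinylated anti-EGFR antibody binding compounds printed on slides; score combines fluorescence near 667 nm and signal to noise of each spot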

Sequence of Neurogenic locus notch homolog protein 3 (Homo sapiens) (Q9UM47 whole entry, looked up): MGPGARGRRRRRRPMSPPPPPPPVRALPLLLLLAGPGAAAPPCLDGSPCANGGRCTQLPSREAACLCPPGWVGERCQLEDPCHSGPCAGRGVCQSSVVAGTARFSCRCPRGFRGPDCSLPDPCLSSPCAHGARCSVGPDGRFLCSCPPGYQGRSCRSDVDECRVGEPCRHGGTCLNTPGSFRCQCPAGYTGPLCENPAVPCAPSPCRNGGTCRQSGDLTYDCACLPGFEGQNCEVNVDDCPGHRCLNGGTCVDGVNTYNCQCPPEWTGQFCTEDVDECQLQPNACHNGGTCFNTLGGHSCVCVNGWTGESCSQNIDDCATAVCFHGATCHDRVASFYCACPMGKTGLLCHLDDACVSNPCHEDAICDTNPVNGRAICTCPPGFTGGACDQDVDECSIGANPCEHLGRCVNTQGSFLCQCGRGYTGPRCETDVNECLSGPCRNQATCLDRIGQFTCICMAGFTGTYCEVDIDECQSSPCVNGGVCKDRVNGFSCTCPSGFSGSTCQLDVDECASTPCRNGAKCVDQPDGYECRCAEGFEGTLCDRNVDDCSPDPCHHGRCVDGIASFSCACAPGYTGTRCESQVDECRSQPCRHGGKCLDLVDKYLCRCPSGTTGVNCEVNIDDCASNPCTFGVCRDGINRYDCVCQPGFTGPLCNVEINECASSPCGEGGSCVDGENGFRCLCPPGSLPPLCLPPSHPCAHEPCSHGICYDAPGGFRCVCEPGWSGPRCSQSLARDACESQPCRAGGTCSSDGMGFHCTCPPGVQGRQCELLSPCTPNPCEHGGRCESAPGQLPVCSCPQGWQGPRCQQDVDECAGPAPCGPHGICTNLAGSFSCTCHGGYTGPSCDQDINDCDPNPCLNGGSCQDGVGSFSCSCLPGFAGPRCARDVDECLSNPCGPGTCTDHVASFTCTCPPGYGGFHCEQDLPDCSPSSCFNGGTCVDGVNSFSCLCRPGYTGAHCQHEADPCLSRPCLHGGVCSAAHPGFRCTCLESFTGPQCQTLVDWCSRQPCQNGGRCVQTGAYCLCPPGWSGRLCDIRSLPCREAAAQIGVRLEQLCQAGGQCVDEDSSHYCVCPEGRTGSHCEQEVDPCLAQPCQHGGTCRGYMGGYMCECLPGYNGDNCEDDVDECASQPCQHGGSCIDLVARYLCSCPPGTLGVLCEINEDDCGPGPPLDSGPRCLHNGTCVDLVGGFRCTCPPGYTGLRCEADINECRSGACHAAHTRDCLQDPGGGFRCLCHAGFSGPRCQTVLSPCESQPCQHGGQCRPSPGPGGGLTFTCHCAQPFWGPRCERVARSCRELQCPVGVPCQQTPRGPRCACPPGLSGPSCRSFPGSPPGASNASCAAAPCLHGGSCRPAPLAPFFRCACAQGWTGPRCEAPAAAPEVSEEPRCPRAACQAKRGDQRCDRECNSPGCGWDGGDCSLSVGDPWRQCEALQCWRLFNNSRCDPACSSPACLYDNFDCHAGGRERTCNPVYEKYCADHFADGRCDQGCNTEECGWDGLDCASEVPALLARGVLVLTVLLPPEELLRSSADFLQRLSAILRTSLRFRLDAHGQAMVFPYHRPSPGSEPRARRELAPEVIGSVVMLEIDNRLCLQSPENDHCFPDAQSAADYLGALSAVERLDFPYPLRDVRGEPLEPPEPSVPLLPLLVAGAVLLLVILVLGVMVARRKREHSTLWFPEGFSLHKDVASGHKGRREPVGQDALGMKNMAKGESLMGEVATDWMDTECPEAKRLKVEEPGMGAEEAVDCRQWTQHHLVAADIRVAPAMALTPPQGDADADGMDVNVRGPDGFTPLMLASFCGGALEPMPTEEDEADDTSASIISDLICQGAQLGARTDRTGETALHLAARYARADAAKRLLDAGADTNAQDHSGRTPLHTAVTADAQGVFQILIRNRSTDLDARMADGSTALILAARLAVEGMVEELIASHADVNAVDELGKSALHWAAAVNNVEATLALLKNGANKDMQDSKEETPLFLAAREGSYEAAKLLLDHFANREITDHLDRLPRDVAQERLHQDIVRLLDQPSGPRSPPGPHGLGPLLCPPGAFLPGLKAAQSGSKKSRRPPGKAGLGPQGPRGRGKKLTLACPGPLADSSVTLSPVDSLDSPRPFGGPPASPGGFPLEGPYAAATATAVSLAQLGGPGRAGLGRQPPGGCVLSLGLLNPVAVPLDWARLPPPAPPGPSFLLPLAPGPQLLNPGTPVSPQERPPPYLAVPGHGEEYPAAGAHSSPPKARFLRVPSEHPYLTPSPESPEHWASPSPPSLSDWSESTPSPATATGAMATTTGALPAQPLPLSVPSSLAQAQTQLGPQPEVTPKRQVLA
Sequence of Neurogenic locus notch homolog protein 2 (Homo sapiens) (Q04721 whole entry, looked up, canonical isoform): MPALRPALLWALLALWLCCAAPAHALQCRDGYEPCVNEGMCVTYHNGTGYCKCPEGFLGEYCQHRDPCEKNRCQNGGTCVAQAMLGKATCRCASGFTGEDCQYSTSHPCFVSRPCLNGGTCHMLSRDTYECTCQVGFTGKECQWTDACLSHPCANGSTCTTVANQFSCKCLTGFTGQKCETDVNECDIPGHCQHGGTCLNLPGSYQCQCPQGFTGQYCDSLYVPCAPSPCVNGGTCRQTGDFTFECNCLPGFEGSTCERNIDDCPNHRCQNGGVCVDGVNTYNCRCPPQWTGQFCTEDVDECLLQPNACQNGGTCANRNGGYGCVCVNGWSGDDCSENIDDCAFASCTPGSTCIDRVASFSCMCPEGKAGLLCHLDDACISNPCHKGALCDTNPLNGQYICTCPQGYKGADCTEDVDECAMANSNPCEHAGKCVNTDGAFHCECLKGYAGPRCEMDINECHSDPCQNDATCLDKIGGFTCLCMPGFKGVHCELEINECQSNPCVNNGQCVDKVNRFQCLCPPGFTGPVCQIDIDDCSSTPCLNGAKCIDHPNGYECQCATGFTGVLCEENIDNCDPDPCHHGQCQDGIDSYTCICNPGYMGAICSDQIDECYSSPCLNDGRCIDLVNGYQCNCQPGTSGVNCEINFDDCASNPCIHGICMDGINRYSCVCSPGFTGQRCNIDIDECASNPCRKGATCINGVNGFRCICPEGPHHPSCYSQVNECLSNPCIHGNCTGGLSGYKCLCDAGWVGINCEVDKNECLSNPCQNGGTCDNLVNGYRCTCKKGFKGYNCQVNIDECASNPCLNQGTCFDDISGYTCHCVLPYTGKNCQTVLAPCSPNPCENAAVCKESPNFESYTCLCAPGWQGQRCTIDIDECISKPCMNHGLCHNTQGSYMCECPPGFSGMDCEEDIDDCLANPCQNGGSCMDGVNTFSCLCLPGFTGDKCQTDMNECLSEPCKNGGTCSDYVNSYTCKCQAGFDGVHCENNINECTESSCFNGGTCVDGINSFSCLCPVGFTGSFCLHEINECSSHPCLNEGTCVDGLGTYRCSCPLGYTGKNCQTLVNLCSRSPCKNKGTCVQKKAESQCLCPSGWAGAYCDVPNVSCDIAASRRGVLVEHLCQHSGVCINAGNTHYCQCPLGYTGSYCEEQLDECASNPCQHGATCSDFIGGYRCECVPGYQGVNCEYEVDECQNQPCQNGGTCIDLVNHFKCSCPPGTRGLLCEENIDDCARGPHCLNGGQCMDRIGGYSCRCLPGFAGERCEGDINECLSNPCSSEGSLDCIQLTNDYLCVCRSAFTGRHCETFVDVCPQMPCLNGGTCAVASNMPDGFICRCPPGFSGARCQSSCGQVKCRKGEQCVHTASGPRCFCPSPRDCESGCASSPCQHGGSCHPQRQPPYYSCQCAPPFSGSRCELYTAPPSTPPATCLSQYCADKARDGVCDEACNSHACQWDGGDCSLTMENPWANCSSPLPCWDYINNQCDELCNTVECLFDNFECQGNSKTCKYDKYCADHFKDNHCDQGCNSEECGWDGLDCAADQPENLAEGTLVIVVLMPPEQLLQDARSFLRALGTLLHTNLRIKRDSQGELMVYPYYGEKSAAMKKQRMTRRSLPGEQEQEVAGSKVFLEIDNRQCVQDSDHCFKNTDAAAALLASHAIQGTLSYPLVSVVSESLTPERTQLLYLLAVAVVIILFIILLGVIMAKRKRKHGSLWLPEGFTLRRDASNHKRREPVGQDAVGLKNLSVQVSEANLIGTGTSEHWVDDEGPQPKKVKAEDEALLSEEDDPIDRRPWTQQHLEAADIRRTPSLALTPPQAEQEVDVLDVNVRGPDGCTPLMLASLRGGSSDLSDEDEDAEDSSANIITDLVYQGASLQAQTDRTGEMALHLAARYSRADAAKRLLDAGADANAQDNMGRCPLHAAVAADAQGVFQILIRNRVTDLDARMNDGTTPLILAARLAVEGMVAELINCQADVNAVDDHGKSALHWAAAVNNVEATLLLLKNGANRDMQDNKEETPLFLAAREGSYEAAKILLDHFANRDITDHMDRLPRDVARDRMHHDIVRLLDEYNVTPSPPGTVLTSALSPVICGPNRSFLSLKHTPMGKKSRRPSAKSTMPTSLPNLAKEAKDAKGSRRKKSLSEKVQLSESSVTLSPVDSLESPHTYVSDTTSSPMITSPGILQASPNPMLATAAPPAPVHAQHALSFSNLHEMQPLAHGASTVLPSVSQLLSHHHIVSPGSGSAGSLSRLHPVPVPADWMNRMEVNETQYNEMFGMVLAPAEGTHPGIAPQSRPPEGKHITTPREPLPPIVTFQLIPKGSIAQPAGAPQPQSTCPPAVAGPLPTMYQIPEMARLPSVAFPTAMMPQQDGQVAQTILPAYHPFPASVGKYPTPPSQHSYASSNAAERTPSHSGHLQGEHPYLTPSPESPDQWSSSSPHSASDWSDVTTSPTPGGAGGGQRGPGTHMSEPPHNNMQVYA

Compound | composite z-score [1] | composite z-score [2] | composite z-score [3] | composite z-score [4] | composite z-score [5] | composite z-score [6] | composite z-score [7] | z-score [8] | composite z-score [9] | composite z-score [10] | composite z-score [11] | z-score [12] | z-score [13] | z-score [14] | composite z-score [15] | z-score [16] | composite z-score [17] | composite z-score [18] | composite z-score [19] | composite z-score [20]
CC(C)OC(=O)C=C1C[C@@H](c2cccc(C(F)(F)F)c2)O[C@@H](c2cccc(C(F)(F)F)c2)O1 | 0.0946 and 0.128 | 0.297 and 1.36 | 0.0043 and -0.13 | 0.884 and -0.153 | -0.27 and -0.628 | 1.13 and 0.36 | 1.01 and 1.08 | -0.0881 (inactive) and -0.227 (inactive) | -0.0032 and -0.598 | -0.236 and -0.253 | 0.97 and 1.25 | 0.104 (inactive) and -0.425 (inactive) | 0.63 (inactive) and 0.404 (inactive) | 0.938 (inactive) and 1.23 (inactive) | 2.98 and 2.18 | -0.889 (inactive) and -1.05 (inactive) | -0.143 and -0.177 | -0.696 and -1.07 | -0.534 and -0.875 | -0.254 and -0.243
COC(=O)C1=C2N(Cc3ccccc3)C(C)=C(C(=O)OC)[C@@H](c3ccccc3)N2C(=O)[C@](O)(C(=O)OC)C1 | -0.416 and -0.485 | 0.969 and 0.932 | -0.166 and -0.0477 | 0.0291 and 0.291 | 1.12 and 0.305 | 0.598 and -0.247 | 1.09 and -0.265 | -0.0085 (inactive) and 0.0331 (inactive) | 0.084 and 0.0516 | 0.065 and -0.0237 | 0.691 and 0.144 | -0.149 (inactive) and -0.0628 (inactive) | -0.925 (inactive) and -0.134 (inactive) | -1.34 (inactive) and -0.299 (inactive) | 1.8 and -0.466 | 0.788 (inactive) and -0.0132 (inactive) | -0.142 and -0.235 | 1.14 and 0.796 | 0.81 and 0.263 | -0.142 and -0.133
C#CCN1C(/C=C/c2ccccc2)C(=O)OC[C@H]1c1ccccc1 (stereo not given in full) | -0.256 and -0.303 | 0.184 and 0.348 | -0.0569 and -0.1 | 0.301 and 0.398 | 0.346 and -0.0877 | -0.0907 and 0.365 | 0.165 and 0.833 | -1.03 (inactive) and -0.536 (inactive) | -0.151 and 0.465 | 0.0401 and -0.276 | -0.0815 and 0.365 | -3.12 (inactive) and -0.539 (inactive) | -7.61 (inactive) and -3.7 (inactive) | -3.5 (inactive) and -1.57 (inactive) | 0.447 and 2.09 | 1.07 (inactive) and 0.53 (inactive) | -0.0766 and -0.215 | 0.899 and 0.231 | 0.719 and 0.768 | -0.0304 and -0.0311
O=c1n(-c2ccccc2)c(=O)n2n1CC[C@@H]1C(=NOC[C@@H](O)COCc3ccco3)[C@H]3O[C@H]3[C@@H](O)[C@@H]12 | -0.538 and -0.609 | 1.27 and 1.24 | -0.209 and -0.258 | 0.265 and -0.486 | -0.0496 and 0.156 | -0.498 and -0.0731 | 0.874 and -0.672 | 0.193 (inactive) and -0.52 (inactive) | 0.0872 and 0.231 | -0.0994 and -0.069 | 1.23 and -0.267 | -0.188 (inactive) and 0.0291 (inactive) | -0.7 (inactive) and 0.498 (inactive) | 0.0488 (inactive) and 0.801 (inactive) | 0.264 and -1.26 | -0.517 (inactive) and 0.0684 (inactive) | -0.107 and -0.0797 | 1.06 and 0.325 | 0.827 and -0.585 | -0.139 and -0.0512
C=CCN(CCCC)C(=O)C(c1cccs1)N(C(=O)/C=C\C(=O)O)c1c(Cl)cccc1CO (stereo not given) | 1.46 and 0.323 | -1.19 and -0.707 | -0.288 and -0.203 | -1.27 and -1.8 | -1.97 and -1.39 | -1.26 and -0.533 | -0.751 and 0.176 | -0.165 (inactive) and -0.332 (inactive) | -1.94 and -0.684 | 0.679 and -0.409 | -0.663 and -0.538 | 0.135 (inactive) and 0.537 (inactive) | -0.266 (inactive) and 1.12 (inactive) | -0.548 (inactive) and -0.522 (inactive) | 0.376 and 0.744 | 0.224 (inactive) and -0.174 (inactive) | 0.148 and -0.235 | -1.97 and -2.53 | -2.02 and -1.33 | -0.451 and -0.328
CCCCCN1CC=CC23O[C@@H]4C=CCCOC(=O)C4[C@H]2C(=O)N(C(C)CO)[C@@H]3C1=O (stereo not given in full) | -1.32 and 1.66 | 0.852 and -1.23 | -0.0341 and -0.148 | -0.202 and -0.431 | -0.88 and -0.932 | 1.03 and 1.11 | 1.54 and 1.32 | 0.212 (inactive) and 0.0905 (inactive) | -0.678 and 0.24 | -1.02 and -0.274 | 0.432 and 0.967 | -0.772 (inactive) and 0.61 (inactive) | -0.328 (inactive) and 0.278 (inactive) | -1.48 (inactive) and 0.779 (inactive) | 1.01 and 2.94 | 1.78 (inactive) and 1.58 (inactive) | -0.401 and 0.157 | 0.157 and 0.362 | 0.311 and 0.388 | -0.386 and -0.253
C=C[C@@H](OC)[C@H](O)c1ccc(O)c(F)c1 | 1.24 and 0.937 | -0.598 and -1.38 | -0.183 and -0.222 | -0.609 and -0.315 | -1.74 and -0.398 | -0.725 and -0.815 | -0.564 and -0.928 | 0.679 (inactive) and -0.707 (inactive) | -1.4 and -1.25 | -0.0708 and -0.175 | -0.846 and -1.51 | 0.144 (inactive) and -3.13 (inactive) | -1.44 (inactive) and -3.23 (inactive) | 0.126 (inactive) and -0.692 (inactive) | -0.329 and -0.941 | 0.401 (inactive) and 1.45 (inactive) | -0.257 and -0.124 | -2.13 and -1.13 | -1.37 and -0.192 | -0.435 and -0.299
C=C[C@@H](OC)[C@H](O)c1ccc(OCCO)cc1 | -0.145 and 0.184 | -0.492 and -1.23 | -0.206 and -0.178 | -0.976 and -0.915 | -1.07 and -1.57 | -0.748 and -0.394 | -0.0048 and 0.0968 | 1.74 (inactive) and 0.386 (inactive) | -0.984 and -1.26 | -0.236 and -0.196 | 0.194 and -0.0886 | -0.0303 (inactive) and -2.64 (inactive) | 0.331 (inactive) and -1.68 (inactive) | -0.603 (inactive) and -0.883 (inactive) | 1.5 and -0.567 | -0.443 (inactive) and 2.25 (inactive) | -0.0466 and -0.0666 | -0.902 and -0.131 | -0.19 and -0.876 | -0.383 and -0.265
